# Source: PubChem BioAssay (NCI)
# About 83,000 compounds went through this panel and 20% of them were active in at least one assay; those are over-represented in the sample as a whole.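 Plates (96-well) were seeded with cells, treated with compound at one concentration, and incubated for 48 hours before percent growth was determined.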 Unmarked numbers belong to inactive results. Activity calls are given as the source filed them. The calls were made as follows: active = growth percent below 10; inactive = the rest.
# What was measured:
# Test in all cases: NCI-60 one-dose screen, 48 h (100 = growth as untreated, 0 = no growth, -100 = all killed)
# Conditions in all cases: 10 µM
# 786-0 renal = system: 786-0 renal
# MALME-3M melanoma = system: MALME-3M melanoma
# SF-268 CNS = system: SF-268 CNS
# SF-295 CNS = system: SF-295 CNS
# UACC-257 melanoma = system: UACC-257 melanoma
# UACC-62 melanoma = system: UACC-62 melanoma
# SK-MEL-28 melanoma = system: SK-MEL-28 melanoma
# SK-MEL-2 melanoma = system: SK-MEL-2 melanoma
# EKVX NSCLC = system: EKVX NSCLC
# SN12C renal = system: SN12C renal
# UO-31 renal = system: UO-31 renal
# TK-10 renal = system: TK-10 renal
# ACHN renal = system: ACHN renal
# CAKI-1 renal = system: CAKI-1 renal
# A498 renal = system: A498 renal
# OVCAR-8 ovarian = system: OVCAR-8 ovarian
# OVCAR-5 ovarian = system: OVCAR-5 ovarian
# IGROV1 ovarian = system: IGROV1 ovarian
# OVCAR-3 ovarian = system: OVCAR-3 ovarian
# HS 578T breast = system: HS 578T breast
SMILES,growth (786-0 renal),growth (MALME-3M melanoma),growth (SF-268 CNS),growth (SF-295 CNS),growth (UACC-257 melanoma),growth (UACC-62 melanoma),growth (SK-MEL-28 melanoma),growth (SK-MEL-2 melanoma),growth (EKVX NSCLC),growth (SN12C renal),growth (UO-31 renal),growth (TK-10 renal),growth (ACHN renal),growth (CAKI-1 renal),growth (A498 renal),growth (OVCAR-8 ovarian),growth (OVCAR-5 ovarian),growth (IGROV1 ovarian),growth (OVCAR-3 ovarian),growth (HS 578T breast)
O=C1NC(=S)S/C1=C\c1cn(-c2ccccc2)nc1-c1ccc([N+](=O)[O-])cc1,17.9%,-5.53% (active),42.7%,5.23% (active),-10.5% (active),8.03% (active),18.3%,-29.2% (active),9.43% (active),14.9%,14%,19.3%,12.6%,14.5%,-2.74% (active),18%,48.5%,29.2%,21.7%,30.1%
Cc1ccc2c(c1)C(=O)/C(=C/c1c[nH]c3ccccc13)S2,63.9%,91.9%,44.9%,73.2%,72.4%,54.4%,65.2%,99.7%,50.8%,51.2%,40.4%,105%,58.2%,37.1%,127%,55.3%,87%,59.8%,42.7%,55.6%
O=C(Nc1ccc(OCc2ccc(Cl)cc2)cc1)Nc1ccc(Cl)c(C(F)(F)F)c1,17.2%,-16.6% (active),43.3%,-12.8% (active),-6.05% (active),16.8%,35.6%,-30% (active),2.59% (active),18.2%,6.65% (active),18.5%,11.2%,1.19% (active),-12.4% (active),13.5%,53.3%,47.6%,29.3%,22.1%
COc1cccc(O)c1/C=C1\SCc2cc3c(OC)cccc3[o+]c21,105%,107%,103%,99%,103%,98.7%,105%,110%,105%,101%,65.5%,111%,104%,96.8%,141%,107%,105%,104%,108%,111%
COc1ccc(C(=O)COc2ccc(NC(=O)Nc3ccc(Cl)c(C(F)(F)F)c3)cc2)cc1,25.2%,31.3%,37.9%,5.9% (active),11.8%,7.25% (active),40.1%,-6.77% (active),10.3%,40.9%,33.3%,46.8%,17.9%,27.2%,60.8%,22.5%,67.7%,49.9%,28.3%,53.4%
Cc1cc(N=C2NC(=O)S/C2=C\c2ccc(F)cc2)n[nH]1,10.3%,-7% (active),29%,12.1%,19.6%,-19.6% (active),-7.09% (active),11%,15.2%,22.8%,12.1%,32.7%,27.4%,21.2%,64%,12.2%,31%,25.3%,20.2%,10%
Cn1cc(/C=C(/SS/C(=C/c2cn(C)c3cccc(C(=O)O)c23)C(=O)O)C(=O)O)c2c(C(=O)O)cccc21,104%,97.9%,101%,105%,104%,92.3%,98.3%,106%,98.2%,99%,88.1%,93%,110%,87.9%,109%,103%,105%,113%,109%,108%
Cc1ccc(COc2ccc(NC(=O)Nc3ccc(Cl)c(C(F)(F)F)c3)cc2)cc1,89.4%,75.5%,86.2%,67.7%,76.1%,60.5%,93.6%,85.3%,63.1%,81.1%,63.5%,77.9%,56.8%,61.7%,82.6%,80.4%,85%,79.2%,68.7%,86.7%
O=C(CC(=O)Nc1ccc(Oc2ncnc3scc(Nc4n[nH]c(=S)s4)c23)cc1)Nc1ccc(Cl)cc1,101%,109%,85%,99.6%,104%,53.6%,101%,98.3%,75.6%,88.1%,47%,137%,77.4%,62.9%,108%,93.5%,79%,62.2%,82.7%,86%
Cn1cc(-c2nnc(N)nc2-c2c[nH]c3ccccc23)c2cc(Br)cnc21,40.1%,45.9%,57.4%,37.2%,73%,24.3%,49.2%,46.2%,46.6%,56.1%,24.7%,61.4%,39.7%,24.3%,81.9%,62%,94.3%,35.6%,65.1%,77.3%
Cc1ccc2c(c1)C(=O)/C(=C/c1ccc([N+](=O)[O-])cc1)S2,101%,97.8%,96.4%,98.2%,101%,73.2%,109%,101%,91.6%,93.4%,58.2%,135%,102%,61.9%,114%,105%,82.9%,63.8%,103%,86%
CC(C)(C)c1cc(/C=C2\S/C(=N/c3ncn[nH]3)NC2=O)cc(C(C)(C)C)c1O,24.5%,36.8%,23.3%,14.3%,17.5%,1.85% (active),21.6%,-7.9% (active),12.3%,12.7%,15.1%,24%,18.2%,19.6%,32.8%,10.8%,32.8%,17.7%,17.3%,11.8%
O=C(CSc1nc2ccccc2c(=O)n1-c1ccc(Cl)cc1)Nc1ccc(-c2nc3ccc([N+](=O)[O-])cc3[nH]2)cc1,53.7%,21.7%,38.4%,23.7%,36%,36.9%,21.1%,34.4%,35.9%,42.9%,74.3%,89.9%,45.5%,40.8%,81.7%,-87.5% (active),92.6%,64.2%,19.4%,11.8%
Cc1cc(N=C2NC(=O)/C(=C/c3cc(C(C)(C)C)c(O)c(C(C)(C)C)c3)S2)n[nH]1,12%,19.2%,32.7%,-0.721% (active),4.76% (active),8.86% (active),22.9%,-27.6% (active),2.77% (active),16.6%,16.7%,-11.6% (active),14%,12.4%,-8.54% (active),8.93% (active),36.6%,14.4%,9.43% (active),-3.19% (active)
CCn1c(SCC(=O)Nc2ccc(-c3nc4ccccc4[nH]3)cc2)nc2ccccc2c1=O,-89.1% (active),-83.6% (active),-29.4% (active),-66.8% (active),-84.6% (active),-81.7% (active),-76.7% (active),-79.4% (active),-42.5% (active),-77.7% (active),-95.4% (active),-95.4% (active),-86.4% (active),-99.2% (active),-75% (active),-85.5% (active),-44.4% (active),-52.5% (active),-66.1% (active),-37.8% (active)
Cc1ccc2sc3c(c2c1)Oc1nc[nH]c(=O)c1C3c1cccc(F)c1 (stereo not given),102%,98.7%,104%,109%,101%,74.5%,110%,102%,87.9%,89.5%,66.3%,154%,97%,83.2%,129%,107%,108%,89.2%,114%,94.4%
